# This is a sample that favours compounds with a hit; in the whole collection about 8% have one here.
# KB-3-1 cytotox = kills parental KB-3-1 adenocarcinoma cells | Potency, µM (doses to about 46.1 µM), most hits filed as cytotoxic | 400,000 tested, 1.4% active | AID 1347075 | KB-3-1 viability, CellTiter-Glo ATP luminescence, 72 h; note: % is set by controls: 0 for no effect and ±100 for the full control effect; nearly all actives have a fitted effect of over 60% in size
#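 Using CellTiter-Glo luminescence, growth of non-resistant KB-3-1 adenocarcinoma cells is assessed 72 h after pin-tool compound addition at 37 °C. Normalized responses across the concentration series yield fitted curves.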
# HT1080NT lethal = kills 2HG-producing HT-1080-NT fibrosarcoma cells; HT-1080-NT fibrosarcoma viability, CellTiter-Glo ATP luminescence, 48 h; Potency, µM (highest dose often 46.1 µM), for the others: at the top dose activity, negative = less viability, actives largely listed as cytotoxic; AID 686970; 360,000 tested, 1.6% active;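 note: NT is the 2HG producing partner of a matched IDH1 knockdown line; 0% = DMSO-treated cells and -100% = media-only wells without cells; nearly all actives have a fitted effect of over 55% in size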
#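 Viability by CellTiter-Glo luminescence after 48 h compound exposure at 37C of HT-1080-NT cells (750/well, RPMI, 5% FBS). % activity scaled between DMSO wells and medium-only wells, then curve-fitted and categorized by curve class.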
# HT1080 IDH1KD tx = HT-1080 IDH1 knockdown cell toxicity (counter line). HT-1080 IDH1 knockdown viability, ATP luminescence, 48 h. Potency, µM (titrated, usually from 46.1 µM), for the others: at the highest dose activity, negative = toxicity, most hits filed as cytotoxic. 360,000 tested, 2% active. AID 686971;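 note: 0% = DMSO wells and -100% = cell-free medium wells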
#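 IDH1KD HT-1080 cells, 750/well, RPMI + 5% FBS; compound pinned after 2 h settling; 48 h, 37 °C; CellTiter-Glo luminescence; % activity normalised to DMSO and no-cell wells; curves fitted, classed by r2 and efficacy.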
# SW480 rereplic = DNA re-replication induction in SW480 cells; SW480 DNA re-replication, Hoechst DNA content imaging, 48 h; Potency, µM (titrated, usually from 46.1 µM), without a hit: at the top dose re-replication activation, usual class: activators; 340,000 tested, 1.8% active; AID 624297; note: % of control where 0% means no effect; nearly all actives have a fitted effect of over 55% in size
#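 Per well, 250 cells were exposed to pinned compound for 48 hr. Nuclear DNA was visualised with Hoechst (40 min, 37 C) and total object intensity recorded by fluorescence scanning.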
# KB-V1 MDR tox = KB-V1 MDR subline cytotoxicity. KB-V1 MDR cells viability, CellTiter-Glo, 72 h. Potency, µM (series often up to 46.1 µM), actives largely listed as cytotoxic. 400,000 tested, 3.4% active; note: % is set by controls: 0 for no effect and ±100 for the full control effect; nearly all actives have a fitted effect of over 60% in size
#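 Luminescent ATP read-out (CellTiter-Glo, 10 min) measures survival of drug-selected KB-V1 MDR cells after 72 h, 37 degrees C compound exposure. Medium: phenol-red-free DMEM, 10% FBS. Values from fitted concentration-response curves.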
# MCF10A rerep = inducers of DNA re-replication in MCF 10A breast cells. 350,000 tested, 2.9% active. Potency, µM (highest dose often 46.1 µM), for inactives: at the highest dose activity, positive = re-replication, hits mostly activators. MCF 10A DNA re-replication, Hoechst nuclear intensity, 48 h; note: % of control where 0% means no effect; nearly all actives have a fitted effect of over 50% in size
# An asterisk follows results filed as active; i = inactive; ? = inconclusive; nt = no result shown; [ ] = another dose, or the depositor's remark. Calls come from the whole dose curve; as a rule, active = well fitted curve in the direction sought with a large enough effect; inconclusive = small, poorly fitted or top-dose-only effect, or another doubt; inactive = no such curve, though single readings can be large; an effect the other way counts as inactive or inconclusive. Potency is the fitted concentration of half-maximal effect.
SMILES,KB-3-1 cytotox,HT1080NT lethal,HT1080 IDH1KD tx,SW480 rereplic,KB-V1 MDR tox,MCF10A rerep
COc1cc2c(cc1OC)C1(Nc3c-2c(Cc2ccccc2)nn3-c2ccccc2)C(=O)Nc2ccccc21 (stereo not given),?,?,?,?,i,6.51µM*
COc1ccccc1C1N=C(Nc2nc3ccccc3o2)NC2=C1C(=O)CC(C)(C)C2 (stereo not given),i,nt,nt,nt,?,nt
COc1ccccc1N1CCN(C(=O)Cc2c(C(=O)O)c(C)cn2C)CC1,i,nt,nt,nt,i,nt
Cn1c(C(=O)OC(C(=O)NC2CCCCC2)c2cccnc2)cc2sccc21 (stereo not given),i,-10.1%,0.7%,2.5%,i,0.6%
CC(=O)Nc1ccc(NC(=O)C2(C)Cc3c(-c4cccc(C(N)=O)c4)ccnc3O2)cc1 (stereo not given),i,?,2.1%,nt,i,nt
COc1ccc(-c2nc(SCC(=O)Nc3ccc4c(c3)OCCO4)c(-c3ccc(F)cc3)[nH]2)cc1,i,nt,nt,nt,i,nt
COc1ccc(Nc2oc(-c3ccco3)nc2S(=O)(=O)c2ccc(F)cc2)cc1,i,-6.6%,-3.2%,?,i,14.6µM*
CCCN1CCN(c2ncnc3sc(C(=O)Nc4c(C)cc(C)cc4C)c(C)c23)CC1,20.6µM*,nt,nt,nt,?,nt
CC(=O)Nc1cccc(-c2ccnc3c2CC(C)(C(=O)Nc2ccc4c(c2)OCO4)O3)c1 (stereo not given),2.31µM*,?,?,nt,8.2µM*,nt
COc1c(C)cc(C(=O)C2CCCN(C(=O)C3=C(C)OCCO3)C2)cc1C (stereo not given),i,0.0%,0.9%,-10.3%,20.6µM*,-4.6%
Cc1cc(Cl)c(OCCN2C(=O)NC(C)(C)C2=O)c(Br)c1,i,-2.8%,-7.4%,-22.8%,i,0.6%
N#CCCn1cc(C(=O)Nc2cccc(C(=O)O)c2)c(-c2ccc(Cl)cc2)n1,i,2.1%,-0.6%,4.11µM*,i,4.1%
S=C(Nc1ccccc1Cl)N1CCCC(c2ccccc2)=N1,i,-17.0%,-19.9%,?,?,13µM*
CN1C(=O)CC(c2cn(Cc3ccccc3)c3ccccc23)C1=O (stereo not given),i,-11.3%,-0.1%,13.0%,?,20.2%
CCOc1ccc(NC(=O)CN2CCN(c3ccc(Cl)cc3)CC2)cc1,i,nt,nt,nt,i,nt
CCOC(=O)/C=C/C(=O)Nc1ccc(S(=O)(=O)Nc2c(C)cc(C)cc2C)cc1,?,?,-24.6%,?,i,16.4µM*
O=C(Cc1ccc(-n2cccc2)cc1)NCc1cccs1,1.64µM*,2.31µM*,2.59µM*,?,1.16µM*,?
CCN1C(=O)c2cccc3c(NC(=O)c4ccc5c(c4)OCCO5)ccc1c23,?,-8.9%,6.3%,?,i,25.9µM*
OC1=C(O)c2nc3cc(C(F)(F)F)ccc3nc21,i,0.0%,26.1%,-4.5%,i,12.9%
Cc1c(CCCl)c(Cl)n2c(nc3ccccc32)c1C#N,2.06µM*,2.59µM*,2.31µM*,?,1.64µM*,2.91µM*
NC(Cc1ccc(Cl)cc1)c1csc(NC(=O)NCC2CCCCC2)n1 (stereo not given),?,16.4µM*,16.4µM*,nt,16.4µM*,nt
O=C(CSc1nc2ccc(Cl)cc2[nH]1)c1ccc2c(c1)OCO2,i,1.3%,8.4%,-3.0%,i,3.9%
O=C(CN1C(=O)NC2(CCCCC2)C1=O)Nc1ccc2c(c1)OCCCO2,i,4.4%[9.24 µM],10.0%,-10.0%,?,4.6%
CCCN1C(=O)/C(=C/c2ccc(N3CCOCC3)cc2)NC1=S,i,11.2%,17.0%,2.4%,?,15.3%
Cc1cc(NS(=O)(=O)c2c(C)[nH]c(=O)[nH]c2=O)ccc1Br,i,-1.5%,-3.3%,-1.5%,i,1.0%
SMILES,KB-3-1 cytotox,HT1080NT lethal,HT1080 IDH1KD tx,SW480 rereplic,KB-V1 MDR tox,MCF10A rerep
Cc1ccc(S(=O)(=O)N2CCCC(c3nc(-c4ccc(C)o4)no3)C2)cc1 (stereo not given),i,-18.8%,-1.8%,3.6%,i,1.5%
Cc1cc(C(=O)OCC(=O)N2CC(=O)Nc3ccccc32)c(C)n1-c1ccccc1,i,10.0%,7.5%,-69.5%,16.4µM*,7.2%
Cc1ccc(OCCNC(=O)CNC(=O)Cc2cccc3ccccc23)cc1,i,nt,nt,nt,i,nt
O=C(NCc1ccco1)/C(=C\c1ccco1)NC(=O)c1ccccc1Cl,i,-1.0%,20.1%,11.6µM*,i,-10.6%
Cn1cccc1C(=O)N1CCN(c2cccc(C(F)(F)F)c2)CC1,i,3.8%,10.4%,0.1%,14.6µM*,7.1%
Cc1noc(/C=C/N(C)C)c1S(=O)(=O)N1CCC(C(=O)NC(C)(C)C)CC1,i,15.3%,5.7%,-3.9%,i,0.4%
COc1cc(/C=C2\C(=N)N3N=C(S(C)(=O)=O)SC3=NC2=O)cc(OC)c1OCCOc1ccccc1C,i,19.9%,14.3%,-5.3%,i,-9.9%
CCN(CC)S(=O)(=O)c1cccc(C(=O)N/N=C/c2ccc([N+](=O)[O-])o2)c1,i,?,18.4µM*,20.6µM*,?,?
Cc1ccc(CN2CCN(c3ccccc3)CC2)o1,i,19.4%,7.9%,-1.9%,i,-0.2%
CC(=O)Nc1ccc(S(=O)(=O)Nc2c(C)nn(-c3ccccc3)c2C)cc1,i,-25.2%,6.2%[9.24 µM],-3.3%,i,-5.8%
COC(=O)c1cc(C)nc(N)c1C#N,i,5.6%,21.8%,-1.1%,i,-1.7%
CCN(CC)c1c2c(c(C#N)c3nc4ccccc4n13)CCC2,i,2.2%,5.8%,20.3%,3.66µM*,11.8%
COc1ccc2nc(N/C(N)=N/C(=S)Nc3ccccc3)nc(C)c2c1,?,-7.4%,0.0%,2.7%,9.2µM*,13.4%
Cc1cccc(C(=O)NNC(=O)c2cc3cc4ccccc4nc3s2)c1,i,?,20.6µM*,?,i,3.6%
CCc1ccccc1NC(=O)CN1CCN(C(=O)CNC(=O)c2ccc(-c3ccccc3)cc2)CC1,i,-5.6%[9.24 µM],?,61.5%,?,5.8µM*
COc1cc(/C=C/c2nc3ccccc3c(=O)[nH]2)ccc1OC(F)F,i,5.7%,-2.6%,0.2%,i,-1.0%
CCCCCCCCOc1ccccc1C(=O)Nc1ccc(C(=O)OCC[N+](C)(CC)CC)cc1,nt,nt,nt,-1.5%,nt,26.6µM*
Cc1cccc(C(=O)NNc2ncnc3c2cnn3-c2ccc(C)cc2C)c1,i,nt,nt,nt,i,nt
CC(=O)NC(c1ccc(C)cc1)c1cc([N+](=O)[O-])c2cccnc2c1O (stereo not given),?,?,?,-7.7%,?,25.3%

# Screening data from PubChem BioAssay.
